Data: PubChem BioAssay (Tox21)
Where “and” joins values, the source holds several entries; their conditions need not be identical. Equal entries are not always repeated. Results filed as inconclusive are left out. Entries that show only a call come without a potency. More than one record can exist for a structure, and the calls need not agree. Calls of active or inactive are those of the source. Unless noted, calls come from the whole dose curve; as a rule, active = well fitted curve in the direction sought with a large enough effect in the repeat runs; inconclusive = weak or mixed curves; inactive = no such curve, though single readings can be large; an effect the other way counts as inactive or inconclusive.

Assays:
[1] = qHTS assay for small molecule agonists of the p53 signaling pathway (AID 651631; calls by dose curve; note: nearly all actives have a fitted effect of over 15% in size); settings: HCT-116 p53RE-bla reporter, beta-lactamase FRET ratio, 16 h; series mostly up to 73.3 µM
Procedure, shortened: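 HCT-116 cells carrying a beta-lactamase reporter under p53 response elements were dosed with compound for 16 h at 37 °C. LiveBLAzer B/G FRET substrate was then added for 2 h at room temperature, and fluorescence intensity was read to detect pathway agonism.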

[2] = qHTS assay for small molecules that induce genotoxicity in human embryonic kidney cells expressing luciferase-tagged ATAD5 (AID 651632); settings: HEK293T ATAD5-luciferase induction, 16 h; series mostly up to 83.3 µM; note: nearly all actives have a fitted effect of over 15% in size
Procedure, shortened: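 Luminescent reporter readout, HEK293T ATAD5-luc line: 16 hr drug exposure (37C, 5% CO2) followed by Amplite, 30 min RT.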

[3] = qHTS assay for small molecule agonists of the p53 signaling pathway - cell viability (AID 651633; calls by dose curve; note: nearly all actives have a fitted effect of over 30% in size); settings: p53RE-bla HCT-116 viability, ATP luminescence, 16 h; series mostly up to 83.3 µM
Procedure, shortened: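 p53RE-bla cells were treated with compound for 16 hours at 37 C. Cytotoxicity was then measured as CellTiter-Glo luminescence after 30 min at room temperature.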

[4] = qHTS assay for small molecules that induce genotoxicity in human embryonic kidney cells expressing luciferase-tagged ATAD5 - cell viability (AID 651634; calls by dose curve; note: nearly all actives have a fitted effect of over 25% in size); settings: HEK293T ATAD5-luc cells viability, CellTiter-Fluor, 15.5 h; series mostly up to 83.3 µM
Procedure, shortened: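 Viability read: CellTiter-Fluor fluorescence, 30 min at 37C. Cells: HEK293T, luciferase-tagged ATAD5. Exposure: 15.5 hr, 37C, 5% CO2, compound or DMSO vehicle.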

[5] = qHTS assay for small molecule disruptors of the mitochondrial membrane potential - cell viability (AID 720634; calls by dose curve;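 note: human HepG2 liver cancer cells; nearly all actives have a fitted effect of over 20% in size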); settings: HepG2 viability, ATP luminescence (CellTiter-Glo), 1 h; series mostly up to 83.2 µM
Procedure, shortened: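 HepG2, 1 hr compound, 37 C. ATP luminescence via CellTiter-Glo, 30 min RT, same well as m-MPI.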

[6] = qHTS assay for small molecule disruptors of the mitochondrial membrane potential (AID 720635); settings: HepG2 mitochondrial membrane potential, Mito-MPS dye ratio; series mostly up to 83.2 µM; note: potency is the fitted concentration of half-maximal effect
Procedure, shortened: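 HepG2 cells exposed to compound 1 hr at 37C, then Mito-MPS dye 30 min. Ratio read of aggregate (540/590 nm) versus monomer (490/535 nm) fluorescence.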

[7] = qHTS assay to test for compound auto fluorescence at 590 nm (red) in HepG2 cells (AID 720674); settings: HepG2 autofluorescence, red 540/590 nm, 1 h; series mostly up to 91.3 µM
Procedure, shortened: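 Fluorescence at 590 nm emission following 540 nm excitation was recorded from HepG2 wells one hour after compound transfer, with DMSO-only wells as vehicle and Rose Bengal sodium equivalency as the scale.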

[8] = qHTS assay to test for compound auto fluorescence at 535 nm (green) in HepG2 cells (AID 720675); settings: green autofluorescence 485/535 nm, 1 h; series mostly up to 91.3 µM
[9] = qHTS assay to test for compound auto fluorescence at 460 nm (blue) in HEK293 cells (AID 720678); settings: blue autofluorescence 405/460 nm; series mostly up to 91.3 µM
Procedure, shortened: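 Cells were seeded and left to adhere for 4-5 hr at 37C. Compounds were then pin-transferred. After an overnight incubation at 37C under 5% CO2, intrinsic fluorescence at 405/460 nm was measured and referenced to triamterene.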

[10] = qHTS assay to test for compound auto fluorescence at 590 nm (red) in HEK293 cells (AID 720679); settings: red autofluorescence 540/590 nm; series mostly up to 91.3 µM
Procedure, shortened: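 Each well held 2,000 HEK293 cells in medium containing 10% dialyzed FBS. Following 4-5 hr attachment at 37C, 23 nL test compound or DMSO was added; plates sat overnight, and red fluorescence (540/590nm) was recorded.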

| Compound | outcome [1] | outcome [2] | outcome [3] | outcome [4] | Potency [5] | Potency [6] | outcome [7] | outcome [8] | outcome [9] | outcome [10] |
| --- | --- | --- | --- | --- | --- | --- | --- | --- | --- | --- |
| CCOC(=O)c1ccccc1C(=O)OCC | inactive | inactive | inactive | inactive | inactive | inactive | inactive | inactive | inactive | inactive |
| CC(C)C1(C)N=C(c2nc3ccccc3cc2C(=O)O)NC1=O (stereo unspecified) | inactive | inactive | inactive | inactive | inactive | inactive | inactive | inactive | inactive | inactive |
| CC(NC(C)(C)C)C(=O)c1cccc(Cl)c1 (stereo unspecified) | inactive | inactive | inactive | inactive | inactive | inactive | inactive | inactive | inactive | inactive |
| Oc1ccccc1Cl | inactive | inactive | inactive | inactive | inactive | inactive | inactive | inactive | inactive | inactive |
| Nc1ccccc1C(=O)O | inactive | inactive | – | inactive | inactive | inactive | inactive | inactive | inactive | inactive |
| CN=C=S | inactive | inactive | – | inactive | inactive | inactive | inactive | inactive | inactive | inactive |
| Nc1c(Cl)c(Cl)nc(C(=O)O)c1Cl | inactive | inactive | inactive | inactive | inactive | inactive and 56.1 µM (active) | inactive | inactive | inactive | inactive |
| NCCc1ccc(O)cc1 | inactive | inactive | inactive | inactive | inactive | inactive | inactive | inactive | inactive | inactive |
| OC(O)C(Cl)(Cl)Cl | inactive | inactive | inactive | inactive | inactive | inactive | inactive | inactive | inactive | inactive |
| CC(C)OC(=O)Nc1cccc(Cl)c1 | inactive | inactive | inactive | inactive | – | 47.9 µM (active) and 24.3 µM (active) | inactive | inactive | inactive | inactive |
| ClCc1cccnc1 | inactive | inactive | inactive | inactive | inactive | inactive | inactive | inactive | inactive | inactive |
| O=C(O)c1ccccn1 | inactive | inactive | inactive | inactive | inactive | inactive | inactive | inactive | inactive | inactive |
| O=c1n(Cl)c(=O)n(Cl)c(=O)n1Cl | inactive | inactive | inactive | inactive | inactive | inactive | inactive | inactive | inactive | inactive |
| CN(C)CCO | inactive | inactive | inactive | inactive | inactive | inactive | inactive | inactive | inactive | inactive |
| CCCCCOC(=O)c1ccccc1C(=O)OCCCCC | inactive | inactive | inactive | inactive | inactive | inactive | inactive | inactive | inactive | inactive |
| CC(Br)C(=O)O (stereo unspecified) | inactive | inactive | – | inactive | inactive | inactive | inactive | inactive | inactive | inactive |
| c1cc2c3c(cccc3c1)CC2 | inactive | inactive | inactive | inactive | inactive | inactive | inactive | inactive | inactive | inactive |
| CC(C)(Cl)Cl | inactive | inactive | – | inactive | inactive | inactive | inactive | inactive | inactive | inactive |
| CC(C#N)CCC#N (stereo unspecified) | inactive | inactive | inactive | inactive | – | – | inactive | inactive | inactive | inactive |
| COC(=O)c1ccccc1C(=O)OC | inactive | inactive | inactive | inactive | inactive | inactive | inactive | inactive | inactive | inactive |
| ClCCBr | inactive | inactive | – | inactive | inactive | inactive | inactive | inactive | inactive | inactive |
| CCC[N+](=O)[O-] | inactive | inactive | inactive | inactive | inactive | inactive | inactive | inactive | inactive | inactive |
| O=NN1CCCCCCC1 | inactive | inactive | – | inactive | inactive | inactive | inactive | inactive | inactive | inactive |
| CCCCCCCCCl | inactive | inactive | inactive | inactive | inactive | inactive | inactive | inactive | inactive | inactive |
| CC(C)NC(=O)N1CC(=O)N(c2cc(Cl)cc(Cl)c2)C1=O | inactive | inactive | inactive | inactive | inactive | inactive | inactive | inactive | inactive | inactive |
